“And” between values parts separate entries of the source, which are not always exact repeats. Equal entries are not always repeated. Results filed as inconclusive are left out. The source made the active and inactive calls. Unless noted, the call rests on the fitted dose curve; in most records, active means well fitted curve in the direction sought with a large enough effect in the repeat runs; inconclusive means weak or mixed curves; inactive means no such curve, though single readings can be large; an effect the other way counts as inactive or inconclusive.
How the values were obtained:
[1] = qHTS assay for small molecules that induce genotoxicity in human embryonic kidney cells expressing luciferase-tagged ATAD5 (AID 651632); further: on the % scale 0 is the no-effect control and ±100 the full control effect; nearly all actives have a fitted effect of over 15% in size
Summary of the method: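 Increased luciferase signal from ATAD5-tagged reporter cells indicates DNA-damage-driven ATAD5 induction. HEK293T cells are treated for 16 hr at 37C before detection with Amplite.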

[2] = qHTS assay to test for compound auto fluorescence at 460 nm (blue) in HEK293 cells (AID 720678); further: on the % scale 0 is the no-effect control and ±100 the full control effect
Summary of the method: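 Blue read-out at excitation 405 nm and emission 460 nm follows overnight compound exposure of HEK293 cells at 37C in 5% CO2. Activity is given as auto fluorescence equivalency to triamterene.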

[3] = qHTS assay to test for compound auto fluorescence at 590 nm (red) in HEK293 cells (AID 720679); further: on the % scale 0 is the no-effect control and ±100 the full control effect
Summary of the method: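 Red channel, Ex/Em 540/590nm; signal expressed as equivalency to Rose Bengal sodium. HEK293, 2,000 cells/well, 10% dialyzed FBS; 23 nL compound pinned after 4-5 hr attachment; overnight 37C/5% CO2 before reading.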

[4] = qHTS assay to test for compound auto fluorescence at 535 nm (green) in HEK293 cells (AID 720680); further: on the % scale 0 is the no-effect control and ±100 the full control effect
[5] = qHTS assay to test for compound auto fluorescence at 535 nm (green) in HEK293 cell free culture (AID 720682); further: on the % scale 0 is the no-effect control and ±100 the full control effect
Summary of the method: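 Fluorescein serves as the green reference fluorophore; each compound's intrinsic emission at 535 nm (excitation 485 nm) is reported as an equivalent amount of that dye, measured in serum-containing DMEM without cells.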

[6] = qHTS assay to test for compound auto fluorescence at 590 nm (red) in HEK293 cell free culture (AID 720683); further: on the % scale 0 is the no-effect control and ±100 the full control effect
Summary of the method: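 Tox21 10K library compounds were pinned into cell-free DMEM with 10% FBS and fluorescence was read at excitation 540 nm. Activity is expressed as Rose Bengal sodium equivalency.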

[7] = qHTS assay to test for compound auto fluorescence at 590 nm (red) in HepG2 cell free culture (AID 720684); further: on the % scale 0 is the no-effect control and ±100 the full control effect
Summary of the method: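 Red fluorescence (540 nm excitation, 590 nm emission) was measured after compound transfer into cell-free MEM supplemented with 10% FBS. Values are equivalencies against Rose Bengal sodium.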

[8] = qHTS assay to test for compound auto fluorescence at 460 nm (blue) in HepG2 cell free culture (AID 720685); further: on the % scale 0 is the no-effect control and ±100 the full control effect
Summary of the method: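 Compound (23 nL) or DMSO pinned into cell-free MEM with 10% FBS; blue fluorescence read at 405/460 nm excitation/emission, expressed as auto-fluorescence equivalency to triamterene.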

[9] = qHTS assay to test for compound auto fluorescence at 460 nm (blue) in HepG2 cells (AID 720687); further: on the % scale 0 is the no-effect control and ±100 the full control effect
Summary of the method: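 Cells (2,000/well in MEM with 10% FBS) attached overnight at 37 C, then were exposed to compound or DMSO for 1 hr at 37 C, 5% CO2. Fluorescence read at Ex/Em 405/460 nm, expressed as triamterene-equivalent signal.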

[10] = qHTS assay for identifying genotoxic compounds that show differential cytotoxicity against isogenic chicken DT40 cell lines with known DNA damage response pathways - Rev3 mutant cell line (AID 743014); further: potency means the concentration at half of the fitted maximal effect; nearly all actives have a fitted effect of over 55% in size
[11] = qHTS assay to identify small molecule antagonists of the estrogen related receptor signaling pathway with the pleiotropic PPARgamma coactivator (PGC) from Tox21 10K library (AID 1224841; call rule not given here; further: actives are mostly falling curves and most rising ones were filed inactive; nearly all actives have a fitted effect of over 50% in size; further: potency means the concentration at half of the fitted maximal effect)
Summary of the method: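 Antagonism in this quantitative HTS is taken from loss of luciferase signal in PGC/ERR cells. Cells (2,000/well) are treated with compounds in DMSO after a 6 h settling period and read by One-Glo luminescence after 18 h.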

[12] = target: Thyrotropin receptor (Homo sapiens) (UniProt P16473); assay: qHTS assay to identify small molecule agonists of the thyroid stimulating hormone receptor (TSHR) signaling pathway (AID 1224843; calls by dose curve; further: nearly all actives have a fitted effect of over 45% in size; further: potency means the concentration at half of the fitted maximal effect)
Sequence of Thyrotropin receptor (Homo sapiens) (P16473 whole entry, looked up): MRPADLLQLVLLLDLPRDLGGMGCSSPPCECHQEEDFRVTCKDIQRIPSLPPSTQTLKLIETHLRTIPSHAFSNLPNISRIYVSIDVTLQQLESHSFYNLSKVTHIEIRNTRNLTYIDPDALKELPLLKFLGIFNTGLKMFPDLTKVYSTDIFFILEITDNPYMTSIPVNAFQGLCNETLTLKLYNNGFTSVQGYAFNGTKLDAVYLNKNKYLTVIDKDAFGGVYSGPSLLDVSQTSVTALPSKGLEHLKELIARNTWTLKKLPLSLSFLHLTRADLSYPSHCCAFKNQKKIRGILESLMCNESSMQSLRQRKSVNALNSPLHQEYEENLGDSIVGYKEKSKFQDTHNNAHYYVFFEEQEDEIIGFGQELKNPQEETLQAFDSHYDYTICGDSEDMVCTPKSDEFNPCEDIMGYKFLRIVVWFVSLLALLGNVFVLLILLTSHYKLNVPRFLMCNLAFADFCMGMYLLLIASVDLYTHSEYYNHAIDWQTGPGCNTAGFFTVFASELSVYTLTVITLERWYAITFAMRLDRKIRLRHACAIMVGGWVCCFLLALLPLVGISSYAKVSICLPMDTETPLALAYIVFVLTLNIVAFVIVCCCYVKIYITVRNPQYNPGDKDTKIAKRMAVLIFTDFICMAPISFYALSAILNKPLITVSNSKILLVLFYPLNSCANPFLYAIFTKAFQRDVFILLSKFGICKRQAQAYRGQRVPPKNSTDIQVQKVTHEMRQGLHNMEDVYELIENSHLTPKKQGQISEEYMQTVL
Summary of the method: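 TSHR-expressing HEK293 cells (800 per well) were exposed to compounds for 30 min at room temperature. cAMP was then detected by HTRF competition with cAMP-d2 and anti-cAMP cryptate, read after 1 h at room temperature. Fifteen concentrations, triplicate.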

[13] = qHTS assay to identify small molecule antagonists of the estrogen related receptor (ERR) signaling pathway from Tox21 library (AID 1224848); further: nearly all actives have a fitted effect of over 50% in size; further: potency means the concentration at half of the fitted maximal effect
Summary of the method: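 Cells: ERR line, 2,000/well; 6 h preincubation 37 C/5% CO2. Cpd in DMSO via pin tool; 18 h, 37 C. ONE-Glo, 30 min RT, luminescence.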

[14] = qHTS RealTime-Glo MT Cell Viability Assay in HEK293 cells - 8 hour (AID 1224887); further: nearly all actives have a fitted effect of over 50% in size; further: potency means the concentration at half of the fitted maximal effect
Summary of the method: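 Nonlytic bioluminescent viability monitoring. HEK293 at 600 cells/well with reagent; 5 h settle; compound transfer by pintool; plates held at 37 C and read at set time points.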

[15] = target: Estrogen receptor (Homo sapiens) (UniProt P03372); assay: qHTS assay to identify small molecule antagonists of the estrogen receptor alpha (ER-alpha) signaling pathway using the BG1 cell line in the presence of 0.1 nM 17-beta-estradiol (AID 1259244); further: nearly all actives have a fitted effect of over 50% in size; further: potency means the concentration at half of the fitted maximal effect
Sequence of Estrogen receptor (Homo sapiens) (P03372 whole entry, looked up): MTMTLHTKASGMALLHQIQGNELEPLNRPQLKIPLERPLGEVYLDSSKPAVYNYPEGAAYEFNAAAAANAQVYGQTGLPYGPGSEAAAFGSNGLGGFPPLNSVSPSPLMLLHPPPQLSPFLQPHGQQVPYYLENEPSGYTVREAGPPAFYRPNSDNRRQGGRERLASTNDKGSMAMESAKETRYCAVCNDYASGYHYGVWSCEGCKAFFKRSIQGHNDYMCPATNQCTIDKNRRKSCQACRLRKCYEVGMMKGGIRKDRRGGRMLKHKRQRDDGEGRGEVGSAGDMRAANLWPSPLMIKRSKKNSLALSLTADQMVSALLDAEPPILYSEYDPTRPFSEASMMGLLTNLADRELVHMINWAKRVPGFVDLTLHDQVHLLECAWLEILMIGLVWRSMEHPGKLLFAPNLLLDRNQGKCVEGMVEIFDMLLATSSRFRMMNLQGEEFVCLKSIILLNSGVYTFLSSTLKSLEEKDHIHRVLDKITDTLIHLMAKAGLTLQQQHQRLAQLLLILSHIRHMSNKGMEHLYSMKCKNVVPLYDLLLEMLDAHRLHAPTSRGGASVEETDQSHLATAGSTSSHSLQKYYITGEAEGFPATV
Summary of the method: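 After 5 days in hormone-depleted medium (charcoal-stripped serum, no phenol red), VM7Luc4E2 cells were seeded, incubated 24 h, then co-treated with compound and 0.1 nM (final) estradiol for 22 h before luminescence detection.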

[16] = target: Estrogen receptor beta (Homo sapiens) (UniProt Q92731); assay: qHTS assay to identify small molecule agonists of the estrogen receptor beta (ER-beta) signaling pathway (AID 1259377; active means well fitted activation curve with a large enough effect in the signal ratio in the repeat runs, not every such curve was filed as active; the % refers to the signal ratio; further: on the % scale 0 is the no-effect control and ±100 the full control effect)
Sequence of Estrogen receptor beta (Homo sapiens) (Q92731 whole entry, looked up): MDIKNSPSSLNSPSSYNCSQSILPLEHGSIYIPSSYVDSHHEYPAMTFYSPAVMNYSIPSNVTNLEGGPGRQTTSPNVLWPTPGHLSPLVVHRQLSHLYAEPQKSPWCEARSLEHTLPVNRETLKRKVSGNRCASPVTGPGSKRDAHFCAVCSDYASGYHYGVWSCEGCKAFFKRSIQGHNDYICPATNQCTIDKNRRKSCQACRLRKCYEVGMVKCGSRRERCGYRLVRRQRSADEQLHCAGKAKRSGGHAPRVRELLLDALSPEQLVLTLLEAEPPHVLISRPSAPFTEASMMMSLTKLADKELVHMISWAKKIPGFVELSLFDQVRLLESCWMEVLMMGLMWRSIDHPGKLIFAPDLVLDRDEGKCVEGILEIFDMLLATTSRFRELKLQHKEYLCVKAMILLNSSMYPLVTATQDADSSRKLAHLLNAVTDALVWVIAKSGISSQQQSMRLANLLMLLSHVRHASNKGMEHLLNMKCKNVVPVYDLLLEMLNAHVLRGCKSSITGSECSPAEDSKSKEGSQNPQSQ
Summary of the method: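 HEK293T ER-beta-UAS-bla; 2% charcoal-stripped FBS; cells pre-incubated 6 hr, compound 16 hr, 37C/5% CO2; LiveBLAzer B/G FRET substrate 2 h RT; fluorescence intensity read.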

[17] = target: Thyrotropin receptor (Homo sapiens) (UniProt P16473); assay: qHTS assay to identify small molecule antagonists of the thyroid stimulating hormone receptor (TSHR) signaling pathway (AID 1259385; calls by dose curve; further: nearly all actives have a fitted effect of over 20% in size; further: potency means the concentration at half of the fitted maximal effect)
Summary of the method: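 TSHR-HEK293 cells were plated and held 18 h at 37C/5% CO2, then given compound plus Ro20-1724 and stimulated with TSH at 1.5 ng/mL final. After 30 min at room temperature, cAMP was detected with cAMP-d2/anti-cAMP-cryptate (1 h) by fluorescence.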

[18] = target: Progesterone receptor (Homo sapiens) (UniProt P06401); assay: qHTS assay to identify small molecule agonists of the progesterone receptor (PR) signaling pathway (AID 1346784; calls by dose curve; further: on the % scale 0 is the no-effect control and ±100 the full control effect; nearly all actives have a fitted effect of over 30% in size)
Sequence of Progesterone receptor (Homo sapiens) (P06401 whole entry, looked up): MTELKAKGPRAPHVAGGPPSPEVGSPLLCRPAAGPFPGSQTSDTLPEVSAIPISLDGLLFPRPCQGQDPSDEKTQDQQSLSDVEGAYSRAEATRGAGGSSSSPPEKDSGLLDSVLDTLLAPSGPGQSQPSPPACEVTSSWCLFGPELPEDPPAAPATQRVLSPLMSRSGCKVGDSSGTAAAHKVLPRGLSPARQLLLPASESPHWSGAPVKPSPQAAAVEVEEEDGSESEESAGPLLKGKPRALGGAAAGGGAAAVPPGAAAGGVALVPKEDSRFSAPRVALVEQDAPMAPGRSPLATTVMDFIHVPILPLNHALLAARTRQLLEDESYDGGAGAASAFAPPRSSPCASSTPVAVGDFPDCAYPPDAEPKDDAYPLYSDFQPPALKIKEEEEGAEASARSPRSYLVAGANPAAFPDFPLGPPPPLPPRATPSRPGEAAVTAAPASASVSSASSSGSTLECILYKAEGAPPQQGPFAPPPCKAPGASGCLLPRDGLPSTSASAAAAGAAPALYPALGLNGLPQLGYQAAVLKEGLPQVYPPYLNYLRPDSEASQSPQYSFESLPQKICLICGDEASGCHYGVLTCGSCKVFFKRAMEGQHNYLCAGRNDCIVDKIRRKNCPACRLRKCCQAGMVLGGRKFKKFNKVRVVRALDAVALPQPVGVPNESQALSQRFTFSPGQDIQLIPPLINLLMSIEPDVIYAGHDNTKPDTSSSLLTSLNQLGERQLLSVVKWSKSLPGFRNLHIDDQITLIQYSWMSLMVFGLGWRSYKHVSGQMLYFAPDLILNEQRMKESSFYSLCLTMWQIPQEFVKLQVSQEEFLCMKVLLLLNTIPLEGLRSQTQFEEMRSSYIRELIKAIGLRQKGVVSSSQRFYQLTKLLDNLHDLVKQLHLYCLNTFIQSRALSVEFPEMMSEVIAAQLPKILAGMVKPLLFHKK
Summary of the method: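 Beta-lactamase reporter read-out: after 16 hr compound treatment at 37C and a further 2 hr at room temperature with LiveBLAzer B/G FRET substrate, fluorescence was measured in PR-UAS-bla HEK 293T cells grown in 2% charcoal-stripped serum.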

[19] = qHTS assay to identify small molecule agonists of H2AX - cell viability counter screen (AID 1224847; calls by dose curve; further: nearly all actives have a fitted effect of over 30% in size; further: potency means the concentration at half of the fitted maximal effect)
Summary of the method: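 Cells plated first: CHO-K1, 1000 per well in 10% FBS medium, incubated overnight at 37C. Then 15-point compound titration added (final DMSO 0.76%) for 3 hr. Finally CellTiter-Glo added and luminescence read.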

[20] = qHTS assay to identify small molecule antagonists of the estrogen related receptor signaling pathway with the pleiotropic PPARgamma coactivator (PGC) from Tox21 10K library - cell viability counter screen (AID 1224840; active means well fitted cell-killing curve with a large enough effect in the repeat runs, not every such curve was filed as active; further: nearly all actives have a fitted effect of over 40% in size; further: potency means the concentration at half of the fitted maximal effect)
Summary of the method: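 Step one, plate 2,000 PGC/ERR cells per well; step two, incubate 6 h at 37 C/5% CO2; step three, pin-transfer compounds; step four, incubate 17.5 h; step five, add CellTiter-Fluor and read fluorescence after 30 min.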

c1ccc2c(c1)Sc1ccccc1N2CC1CN2CCC1CC2 (configuration not stated)
inactive: Potency [1] | Potency [2] | outcome [3] | Potency [4] | Potency [5] | outcome [6] | outcome [7] | Potency [8] | Potency [9] | Potency [11]
active: Potency [10] 11.9 µM

N#Cc1cc([N+](=O)[O-])ccc1N
inactive: Potency [12] | Potency [13] | Potency [14] | Potency [15] | outcome [16] | Potency [17] | outcome [18]

CC(c1ccccc1)(c1ccc(O)cc1)c1ccc(O)cc1
inactive: Potency [15] | outcome [16] | Potency [17]
active: Potency [11] 34.4 µM | Potency [12] 15.4 µM | Potency [13] 61.1 µM

CC1COC(Cn2cncn2)(c2ccc(Oc3ccc(Cl)cc3)cc2Cl)O1 (configuration not stated)
active: Potency [10] 0.686 µM | Potency [11] 8.63 µM | Potency [19] 101 µM | Potency [13] 4.33 µM | Potency [14] 21.9 µM | Potency [15] 10.9 µM
inactive: Potency [1] | Potency [2] | outcome [3] | Potency [4] | Potency [5] | outcome [6] | outcome [7] | Potency [8] | Potency [9] | Potency [12] | outcome [16]

Oc1c(I)cc(I)cc1I
active: Potency [11] 61.1 µM
inactive: Potency [20] | Potency [12] | Potency [14] | Potency [17] | outcome [18]

OC(Cc1ccccc1Cl)(Cn1[nH]cnc1=S)C1(Cl)CC1 (configuration not stated)
inactive: Potency [12] | Potency [17]

CCOC(=O)C(O)(c1ccc(Cl)cc1)c1ccc(Cl)cc1
active: Potency [10] 2.19 µM and 24.3 µM | Potency [19] 90.7 µM and 56.6 µM | Potency [14] 22.1 µM | Potency [15] 61.1 µM
inactive: Potency [1] | Potency [2] | outcome [3] | Potency [4] | Potency [5] | outcome [6] | outcome [7] | Potency [8] | Potency [9] | outcome [16] | outcome [18]

O=S(=O)(C(Cl)(Cl)Cl)C(Cl)(Cl)Cl
active: Potency [20] 48.6 µM | Potency [19] 89.8 µM | Potency [13] 54.5 µM | Potency [14] 15.5 µM | Potency [15] 27.3 µM
inactive: outcome [18]

O=C(Nc1ccccc1-c1ccc(Cl)cc1)c1cccnc1Cl
active: Potency [10] 67.4 µM | Potency [11] 64.8 µM | Potency [13] 32.5 µM
inactive: Potency [1] | Potency [2] | outcome [3] | Potency [4] | Potency [5] | outcome [6] | outcome [7] | Potency [8] | Potency [9] | Potency [20] | outcome [16] | outcome [18]

CNC(=O)Oc1cc(C)c(SC)c(C)c1
inactive: Potency [20] | Potency [12] | Potency [19] | Potency [17] | outcome [18]

COc1cc(OC)c(OC)cc1C=O
inactive: Potency [1] | Potency [2] | outcome [3] | Potency [4] | Potency [5] | outcome [6] | outcome [7] | Potency [8] | Potency [9] | Potency [20] | Potency [12] | Potency [19] | Potency [14]
active: Potency [10] 34.3 µM | Potency [11] 21.9 µM | Potency [13] 18.7 µM | Potency [15] 59.3 µM

Cc1ccc2nc3sc(=O)sc3nc2c1
inactive: viability change, negative = cytotoxic [20] -9.2% [at 19 µM] | activation [12] -7.09% [at 19 µM] | activity change, negative = cytotoxicity [19] 0.633% [at 31.6 µM] | activity change, negative = cytotoxicity [14] 4.11% [at 15.8 µM] | activity change, negative = inhibition [15] -0.302% [at 19 µM] | activity change, negative = inhibition [17] 2.89% [at 19 µM] | activation [18] 0.875% [at 19 µM]

Nc1ccc([N+](=O)[O-])cc1
inactive: Potency [2] | outcome [3] | Potency [4] | Potency [5] | outcome [6] | outcome [7] | Potency [8] | Potency [9] | Potency [11]
active: Potency [10] 13.3 µM | Potency [20] 30.6 µM | Potency [19] 101 µM | Potency [13] 7.7 µM | Potency [14] 21.9 µM

O=[N+]([O-])c1c(Cl)c(Cl)cc(Cl)c1Cl
inactive: Potency [1] | Potency [2] | outcome [3] | Potency [4] | Potency [5] | outcome [6] | outcome [7] | Potency [8] | Potency [9] | Potency [20] | Potency [13] | Potency [15] | outcome [18]

CCN(CC)C(=O)Cl
inactive: Potency [20] | Potency [11] | Potency [12] | Potency [19] | Potency [13] | Potency [14] | Potency [15] | outcome [16] | Potency [17] | outcome [18]

ClC(Cl)=C(c1ccc(Cl)cc1)c1ccccc1Cl
inactive: Potency [20] | Potency [12] | Potency [15] | outcome [16] | outcome [18]

Cc1ccc(N(SC(F)(Cl)Cl)S(=O)(=O)N(C)C)cc1
inactive: Potency [1] | Potency [2] | Potency [4] | Potency [5] | outcome [6] | outcome [7] | Potency [8] | Potency [9] | outcome [16]
active: Potency [10] 0.122 µM | Potency [20] 24.3 µM | Potency [11] 24.3 µM | Potency [19] 89.8 µM | Potency [13] 24.3 µM | Potency [14] 12.3 µM | Potency [17] 61.1 µM
